# Laboratory results as given in PubChem BioAssay (NCI).
# Compounds without any hit were thinned out: in the full panel of roughly 79,000, 15% have a hit. A number with no mark means an inactive call. Activity calls are given as the source filed them. No stated cut-off is given here; in the data, active means growth inhibition above about 70%; inactive means the rest.
# Legend:
# [1] = NCI Yeast Anticancer Drug Screen. Data for the rad50 strain (AID 155);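 further: 0% = growth of vehicle-only cultures of the same strain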; conditions: S. cerevisiae rad50 strain growth inhibition; at 50.0 µM; active compounds read high
# In short: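 Yeast carrying a defined DNA repair defect were exposed to test compounds, and growth was compared with vehicle-treated controls to give percent inhibition.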
# [2] = NCI Yeast Anticancer Drug Screen. Data for the mec2-1 strain (AID 157); conditions: S. cerevisiae mec2-1 strain, at 50.0 µM, active compounds read high
# In short: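 Compounds were applied to mec2-1 yeast cells. Their growth was then compared with that of vehicle-treated cultures to give growth inhibition.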
# [3] = NCI Yeast Anticancer Drug Screen. Data for the sgs1 mgt1 strain (AID 161);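 further: 0% = growth of cultures given vehicle only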; conditions: S. cerevisiae sgs1 mgt1 strain, at 50.0 µM, active compounds read high
# In short: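 Percent growth inhibition was derived by comparing compound-exposed mutant yeast with vehicle-exposed cultures. The strain carries alterations in DNA damage repair.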
# [4] = NCI Yeast Anticancer Drug Screen. Data for the cln2 rad14 strain (AID 165);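 further: 0% = growth equal to vehicle treated cultures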; conditions: S. cerevisiae cln2 rad14 strain, at 50.0 µM, active compounds read high
# In short: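 Strain: cln2 rad14 yeast, altered in cell cycle control and DNA damage repair. Read-out: growth inhibition vs vehicle.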
# [5] = NCI Yeast Anticancer Drug Screen. Data for the bub3 strain (AID 167); conditions: S. cerevisiae bub3 mutant strain, at 50.0 µM, active compounds read high
# In short: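 Compounds were applied to a genetically altered yeast strain carrying a cell-cycle control defect. Growth inhibition was scored against vehicle-treated controls.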
# [6] = NCI Yeast Anticancer Drug Screen. Data for the mlh1 rad18 strain (AID 175); conditions: S. cerevisiae mlh1 rad18 strain growth inhibition; at 50.0 µM; active compounds read high
# In short: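 A repair-deficient yeast strain is exposed to test compound, and growth is scored relative to vehicle-treated controls.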
Structure (SMILES),growth inhibition [1],growth inhibition [2],growth inhibition [3],growth inhibition [4],growth inhibition [5],growth inhibition [6]
COc1ncc(/C=C2\OC(=O)c3ccccc32)c(OC)n1,1.6%,-16.1%,19.9%,2.6%,6.05%,16.9%
CCN(CC)c1ccc(/C=C\c2c(C)cnc3ccccc23)cc1,8.85%,10%,17.9%,-24.4%,34.6%,-9.45%
C=CCNC(=S)Nc1ccccc1OCC,5.2%,-3.8%,-5.05%,-68.5%,-9.6%,0.2%
O=C(O)CNC(=O)CNC(=O)CNC(=O)CNC(=O)CNC(=O)OCc1ccccc1,38.2%,-0.25%,15.2%,28.1%,-0.95%,17.4%
CCc1ccc2c(c1)C(C)(CC)CCC2C (stereo unspecified),-2.45%,-6.5%,-16.4%,-43%,-8.95%,8.7%
ClC(Cl)(Cl)C1CCC2CCCC21 (stereo unspecified),4.15%,-24.1%,-3.45%,6.1%,-9.1%,-0.8%
O=[N+]([O-])/C(C(Cl)=C(Cl)Cl)=C1\NCCS1,39.7%,25.5%,40.2%,9.7%,34.6%,42.3%
OCC(O)Cn1cnc2c(NO)ncnc21 (stereo unspecified),-18.2%,-20.8%,-8%,-15.2%,4.85%,11.1%
COC(=O)/C(=N\O)C(C(=O)C=C(C)C)C(=O)C(=O)Nc1ccccc1C (stereo unspecified),-5.8%,-21.6%,-8.35%,7.4%,-14.1%,-18.1%
CC(C)(C(=O)c1cccnc1)c1cccnc1,4.25%,-9.25%,17.1%,2.3%,17.1%,12.7%
COC(=O)NC(C(F)(F)F)(C(F)(F)F)P1(=O)OCCCO1,54.5%,59.9%,26.3%,43%,54%,37.6%
C1CCCC(N2N=NC3C4CC(C5N=NN(C6CCCCCC6)C45)C32)CC1 (stereo unspecified),12.8%,17.5%,7.65%,64.8%,-8.55%,11.7%
CCOC(=O)CCc1c[nH]c2ccccc12,-12.3%,-17.1%,-9.9%,-9.85%,0.2%,-3.5%
Cc1nc(C)c(N2CCN(Cc3ccccc3)CC2)c(=O)[nH]1,8.65%,2.5%,-45.1%,13%,17.4%,-52.9%
CC1(C)NNC(=S)NC1=O,-11.7%,-13.6%,-7.65%,17.1%,-15.6%,-5.5%
CCN(CC)CC(Oc1ccccc1)C(=O)c1ccccc1 (stereo unspecified),-10.2%,-15.7%,4.75%,-30.1%,-11.4%,-7.4%
O=NN(CC(=O)O)c1ccc2ccccc2c1,2.55%,-7.3%,13.8%,-39.5%,-14.9%,-2.85%
CC1CCCC2(C)CCC(=O)C=C12 (stereo unspecified),-2%,6.75%,-12.5%,-13.8%,-1.95%,-20.5%
O=C(O)/N=N\C(=O)O,-36.9%,-23.9%,-19.4%,-5.05%,-26.4%,-27.2%
CC(O)c1ccc2c(c1)Nc1ccccc1S2 (stereo unspecified),-6.95%,-21.9%,-16.4%,-7.05%,-24.4%,-11%
[CH3][Sn]([CH3])([N](c1ccccn1)c1ccccn1)[N](c1ccccn1)c1ccccn1,-8.85%,2.7%,17%,-17.3%,-1.65%,-21.4%

Structure (SMILES),growth inhibition [1],growth inhibition [2],growth inhibition [3],growth inhibition [4],growth inhibition [5],growth inhibition [6]
[N-]=[N+]=C(C(=O)N1CCCC1=O)S(=O)(=O)c1ccccc1,-17.3%,-12.4%,-17.9%,5.45%,-14.4%,2.45%
N=c1ccccn1CC(O)COc1ccccc1 (stereo unspecified),-11.2%,-9.6%,-1.6%,1.1%,4.2%,-5.8%
CCCCCCCCCCCCCCCCCC1=NCC(C)O1 (stereo unspecified),4.6%,-14%,-0.35%,19.6%,13.3%,-10.1%
CC(=O)c1cccc(OC(=O)c2ccccc2)c1,23.5%,8.3%,35%,10.7%,45.1%,30.8%
COc1nsc2ccc(C(C)C(N)=O)cc12 (stereo unspecified),-35.5%,3.8%,-9.1%,-22.4%,-2.25%,-4.4%
N#CCCCCCCC(N)=O,4.4%,-0.9%,6.4%,-1.25%,-5.6%,-16.2%
CN1C(=O)c2ccccc2NC(=O)C12O[C@@H]2c1cccc(O)c1 (stereo partly specified),9%,-0.55%,11.2%,8.9%,6.9%,8.05%
C=C1C(=O)OC2C=C(C)C3C(OC(=O)c4ccccc4)CC(C)(O)C3CC12 (stereo unspecified),1.4%,-41.4%,3.05%,16.6%,-2.75%,0.45%
Cc1cc(Cl)c2c(C)ccc(C)c2n1,-4.25%,-31.9%,9.85%,5.7%,4%,8.95%
CCN(CC)C(CC(=O)c1ccccc1)C(=O)c1ccccc1 (stereo unspecified),23.9%,16.5%,13.2%,-10%,13.3%,49.6%
CC(C)(C)c1ccc2c(c1)CNCCNCCNCc1cc(C(C)(C)C)ccc1OCC1(CO2)COc2ccc(C(C)(C)C)cc2CNCCNCCNCc2cc(C(C)(C)C)ccc2OC1,91% (active),93% (active),92% (active),91.2% (active),92.2% (active),89.8% (active)
CC(=O)Nc1ccc(/C=C/c2ccc(N=C=S)c(S(=O)(=O)O)c2)c(S(=O)(=O)O)c1,9.5%,-4.4%,-19%,10.1%,1.4%,-13.5%
CCOC(=O)c1c[nH]c2c(=O)n(C)c(=O)[nH]c12,7.25%,-7.75%,3.5%,-28.8%,0.5%,24.1%
CC(C)[Si](C#CC[Si](C(C)C)(C(C)C)C(C)C)(C(C)C)C(C)C,-13.8%,-6%,-17.4%,-17.6%,-20.3%,-9.35%
CCOc1ccc(-c2oc(/C=N/NS(=O)(=O)c3ccc(C)cc3)c([N+](=O)[O-])c2-c2ccc(OCC)cc2)cc1,59.7%,37.5%,64%,62.2%,44.6%,58.5%
CC(=O)N(CCCCNC(=O)C(F)(F)F)CCCNC(=O)C(F)(F)F,2.7%,-6.5%,6.55%,5.15%,-26.8%,-58.5%
O=C1/C(=C/c2ccc3c(c2)OCO3)CC/C1=C\c1ccc2c(c1)OCO2,-10.2%,5.35%,-19.7%,-55.6%,-13.7%,-26.9%
N#Cc1c(N)nc(N)nc1Nc1ccc(Cl)cc1,13.6%,-8.7%,9.25%,26.9%,-5.8%,25.6%
CC(=O)NS(=O)(=O)c1ccc(N=C=S)cc1,-7.25%,1.85%,-12.8%,-19.4%,-2.9%,-1.05%
CC(C)CN(CC#N)CC(C)C,-31.8%,-26.9%,-34.5%,15.1%,-49.1%,-50%
